# Data reported in the supplement of paper PMC10646978.
# ± gives the standard deviation.
# What was measured:
# Details in all cases: modulator concentration 10 µM
# [1] = test system: RAW-Dual (murine macrophage reporter line); assay: NF-kB reporter (SEAP) activity fold change vs agonist alone; higher = enhanced NF-kB activity
# Summary of the method: (§1)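 RAW-Dual murine macrophage reporter cells were seeded at 50 000 per well in 384-well plates and pre-incubated 1 hour at 37 °C with compound pin-transferred to 10 μM final. After 1 hour, a PRR agonist was added and cells incubated overnight. Supernatant NF-κB (SEAP, QUANTI-Blue, 620 nm absorbance) and IRF (Lucia luciferase, QUANTI-Luc, luminescence) signals were divided by the mean agonist-only control on the same plate to give fold change. Two replicate plates were averaged, with errors by propagation.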
# [2] = test system: RAW-Dual (murine macrophage reporter line); assay: IRF reporter (Lucia luciferase) activity fold change vs agonist alone; higher = enhanced IRF activity
# Summary of the method: as §1
# [3] = test system: RAW-Dual (murine macrophage reporter line); assay: viability score (confluency relative to resting cells, overnight) (fraction); higher = more viable, active = viable (0.7 or more)
# Summary of the method: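 A compound met the cutoff when both of two confluency masks exceeded 70% of resting cells. Those masks were made with IncuCyte software from IncuCyte images of RAW-Dual macrophages treated overnight at 10 μM final. This is the basis of the viability score, which is confluency relative to resting cells.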
# [4] = agonist: CpG ODN 1826 0.5 ug/mL
SMILES,"NF-kB reporter [1, 4]",NF-kB reporter ([1]; agonist: LPS 0.1 ug/mL),NF-kB reporter ([1]; agonist: MPLA […]),IRF reporter ([2]; agonist: 3'3'-cGAMP 10 ug/mL),IRF reporter ([2]; agonist: LPS 0.1 ug/mL),IRF reporter ([2]; agonist: MPLA […]),viability score [3]
NC(Cc1ccccc1)C(=O)O (stereo not drawn),1.29 ± 0.31,0.956 ± 0.07,0.943 ± 0.071,0.911 ± 0.032,1.12 ± 0.22,1.1 ± 0.1,1 (active)
CN1CCN(C(=O)c2cc(-c3ccccc3)nc3ccccc23)CC1,1.03 ± 0.11,0.906 ± 0.059,0.957 ± 0.043,0.941 ± 0.15,0.923 ± 0.051,0.884 ± 0.081,0.996 (active)
Cc1cc(OCC(O)Cn2cnc3ccccc32)ccc1Cl (stereo not drawn),1.05 ± 0.06,1.1 ± 0.084,1.14 ± 0.082,0.913 ± 0.035,0.9 ± 0.086,0.685 ± 0.12,0.906 (active)
OCCN1CCN(CC/C=C2/c3ccccc3Sc3ccc(Cl)cc32)CC1 [Prestw-998],0.395 ± 0.067,0.914 ± 0.093,1.36 ± 0.26,0.303 ± 0.008,1.85 ± 0.3,2.43 ± 0.28,0.624 (inactive)
CN1c2ccccc2-c2ccccc2C12C=Cc1cc([N+](=O)[O-])ccc1O2 (stereo not drawn),0.385 ± 0.021,0.916 ± 0.1,0.879 ± 0.07,1.09 ± 0.07,1.27 ± 0.2,1.1 ± 0.12,0.999 (active)
O=c1ncnc2[nH][nH]cc1-2,0.832 ± 0.071,0.865 ± 0.043,1.13 ± 0.13,0.979 ± 0.059,1.17 ± 0.07,1.31 ± 0.15,1.02 (active)
Cc1cc(OCC(=O)NN=Cc2ccc(O)c([N+](=O)[O-])c2)ccc1Cl,1.03 ± 0.29,1.04 ± 0.092,1.02 ± 0.093,1 ± 0.041,1.08 ± 0.2,1.13 ± 0.13,0.998 (active)
COC(=O)c1ccc(CSc2ccc3nnc(-c4cccc(F)c4)n3n2)o1,1 ± 0.08,1.18 ± 0.072,1.03 ± 0.062,0.966 ± 0.035,1.05 ± 0.082,0.968 ± 0.093,0.998 (active)
C=C1C(=O)OC2C1CCC(C)=CCCC1(C)OC21 (stereo not drawn),0.0586 ± 0.0046,0.0442 ± 0.0037,0.0844 ± 0.008,0.0346 ± 0.011,0.025 ± 0.0055,0.0274 ± 0.0061,0.253 (inactive)
CCCCc1ncc(/C=C(\Cc2cccs2)C(=O)O)n1Cc1ccc(C(=O)O)cc1.CS(=O)(=O)O,1.08 ± 0.081,1.11 ± 0.055,1.03 ± 0.039,0.927 ± 0.062,0.973 ± 0.077,0.836 ± 0.079,1 (active)
COc1ccc(S(=O)(=O)NNc2ccc([N+](=O)[O-])cc2[N+](=O)[O-])cc1,1.21 ± 0.07,0.864 ± 0.059,0.777 ± 0.05,0.342 ± 0.025,1.22 ± 0.19,1.34 ± 0.14,0.962 (active)
CC(C)(C)c1cc(C=NO)c(C(C)(C)C)s1,0.48 ± 0.028,1.03 ± 0.063,0.985 ± 0.061,0.6 ± 0.02,1.13 ± 0.074,0.746 ± 0.22,0.0422 (inactive)
O=C(Nc1ccc(-c2cn3ccsc3n2)cc1)C1CCCC1,1.14 ± 0.09,1.1 ± 0.15,1.37 ± 0.13,0.69 ± 0.027,1.23 ± 0.18,1.38 ± 0.23,0.962 (active)
Cc1nc(-c2ccc(OCC(C)C)c(C#N)c2)sc1C(=O)O,0.891 ± 0.14,0.957 ± 0.34,1.02 ± 0.065,0.883 ± 0.048,0.973 ± 0.3,1.06 ± 0.22,1 (active)
Cl.NC12CC3CC(CC(C3)C1)C2,1.44 ± 0.2,1.21 ± 0.38,1.04 ± 0.062,0.909 ± 0.033,1.44 ± 0.24,1.12 ± 0.096,0.983 (active)
O=C(Cc1ccc(F)cc1F)N1CCC(n2c(=O)[nH]c3ccccc3c2=O)CC1,1.01 ± 0.06,1.15 ± 0.088,0.997 ± 0.026,0.878 ± 0.033,1.07 ± 0.061,1.03 ± 0.12,1 (active)
COc1c(Cl)cc(C(=O)Nc2cccc(NC(=O)c3ccco3)c2)cc1Cl,1.15 ± 0.098,1.01 ± 0.056,0.682 ± 0.043,0.858 ± 0.022,1.1 ± 0.11,0.956 ± 0.29,1.01 (active)
CCN1C(=O)C(=Cc2cc(Br)ccc2OCCOc2ccccc2Cl)SC1=S,0.714 ± 0.064,0.899 ± 0.11,1.1 ± 0.096,0.982 ± 0.057,1.14 ± 0.086,1.18 ± 0.12,1.02 (active)
CN(C)CCCN1c2ccccc2CCc2ccc(Cl)cc21.Cl,0.559 ± 0.098,1.15 ± 0.43,1.64 ± 0.2,0.503 ± 0.02,1.18 ± 0.53,1.78 ± 0.18,0.239 (inactive)
CCOc1ccc2oc(-c3ccccc3)c(C(=O)N3CCN(C)CC3)c2c1,1.03 ± 0.052,1.09 ± 0.087,1.03 ± 0.05,1.05 ± 0.053,1.15 ± 0.13,1.26 ± 0.31,0.966 (active)
CCOC(=O)c1ccccc1NC(=O)CN(c1cc(C)ccc1OC)S(C)(=O)=O,1.05 ± 0.097,1.03 ± 0.068,0.994 ± 0.047,1.01 ± 0.21,1.05 ± 0.11,1 ± 0.2,1 (active)
O=C(c1ccc(OC(F)(F)F)cc1)N1CCC(Oc2cnccn2)CC1,1.05 ± 0.42,1.23 ± 0.061,1.04 ± 0.066,0.902 ± 0.03,1.19 ± 0.13,1.28 ± 0.13,0.996 (active)
CN(C(=O)c1cncc(F)c1)C1CN(c2ccc3nnc(C4CC4)n3n2)C1,0.937 ± 0.055,0.988 ± 0.078,0.83 ± 0.082,0.956 ± 0.087,0.991 ± 0.14,0.859 ± 0.4,1 (active)
Cc1oncc1C(=O)NCc1cc(C2CC2)n(C)n1,0.927 ± 0.087,0.954 ± 0.12,0.975 ± 0.065,0.946 ± 0.04,0.982 ± 0.072,0.921 ± 0.24,0.997 (active)
